Shown are actives, neighbours in structure and some others; about 1.7% of the full set was active somewhere.
NOD2-RIPK2 inh: blocks binding of human NOD2 to RIPK2; 360,000 tested, 0.38% active; CHO BLA complementation NOD2-RIPK2, CCF4 ratio; O43353; inhibition, % at 4.98 µM; AID 624267; in the data active means inhibition above about 21%
Target sequence (O43353 whole entry, looked up): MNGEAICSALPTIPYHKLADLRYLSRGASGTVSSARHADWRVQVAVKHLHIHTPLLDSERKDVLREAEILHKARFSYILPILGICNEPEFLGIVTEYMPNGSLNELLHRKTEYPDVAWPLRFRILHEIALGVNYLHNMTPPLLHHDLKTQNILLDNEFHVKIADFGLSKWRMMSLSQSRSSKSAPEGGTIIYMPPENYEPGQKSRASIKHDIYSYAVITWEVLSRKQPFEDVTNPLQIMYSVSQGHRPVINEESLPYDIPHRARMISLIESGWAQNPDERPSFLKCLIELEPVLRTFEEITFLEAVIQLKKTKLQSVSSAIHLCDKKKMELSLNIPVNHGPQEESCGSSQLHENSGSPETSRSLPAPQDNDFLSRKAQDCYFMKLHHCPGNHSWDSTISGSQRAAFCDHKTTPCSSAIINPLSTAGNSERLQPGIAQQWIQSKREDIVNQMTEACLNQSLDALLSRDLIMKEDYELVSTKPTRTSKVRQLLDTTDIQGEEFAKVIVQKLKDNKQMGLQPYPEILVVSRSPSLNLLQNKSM
TLR4-MyD88 BLA: inhibitors of human TLR4-MyD88 binding. O00206+Q99836. HeLa CL3-4 TLR4/MyD88 BLA complementation, FRET ratio. inhibition, % at 8.4 µM. 200,000 tested, 0.18% active; in the data active means inhibition above about 25%
TLR9-MyD88 block: blocks human TLR9 binding to MyD88; Q9NR96+Q99836; CHO BLA complementation TLR9-MyD88, CCF4 FRET ratio; inhibition, % at 4.98 µM; 340,000 tested, 0.21% active; AID 504734;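 active means inhibition above the mean over all tested compounds plus 3 SD, cut at about 21% in these data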
Myeloid diff MLP: compounds promoting myeloid differentiation; ER-HoxA9 myeloid progenitors, lysozyme-GFP differentiation, flow cytometry; calls only at 10 µM; 360,000 tested, 1% active;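 active means normalized GFP-positive differentiation at or above the plate's own cutoff, the solvent-only control mean plus 3 SD; inconclusive means no clear call, values can overlap the other calls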;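 further: cells exposed to compound for four days before flow analysis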
ABCB6 inh MLPCN: blocks the human ABCB6 transporter; Q9NP58; K562-ABCB6 porphyrin accumulation, flow cytometry, 1 h; hits give low values; fluorescence ratio to DMSO, % at 10 µM; 360,000 tested, 0.19% active;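 active means fluorescence ratio to DMSO below 75%, the collection mean minus 3 SD; inconclusive means too few cells collected in the well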;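 further: signal is porphyrin accumulated inside mitochondria; lower ratio means ABCB6 inhibition with less porphyrin fluorescence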
NOD2 RIPK2 conf: NOD2-RIPK2 interaction inhibition confirmed; shares compounds with NOD2-RIPK2 inh; CHO cells, NOD2-RIPK2 BLA complementation, CCF4 FRET; inhibition, % at 4.98 µM; 1,200 tested, 70% active;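 active means mean inhibition across replicates above a set limit taken from the earlier primary screen, cut at about 21% in these data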
BLA counter: NOD2-RIPK2 counterscreen BLA reporter activity; shares compounds with NOD2-RIPK2 inh; CHO BLA reporter, CCF4 FRET ratio; 1,200 tested, 57% active; inhibition, % at 4.98 µM;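 active means mean inhibition above the low-control mean inhibition plus three low-control SD, cut at about 11% in these data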
Hits are given with their value.

`CC1(C)Cc2c(sc3nc(-c4cc5ccccc5o4)n(N)c(=O)c23)CO1` gave NOD2-RIPK2 inh 23.5, TLR4-MyD88 BLA inactive, TLR9-MyD88 block inactive, Myeloid diff MLP inactive, ABCB6 inh MLPCN inactive, NOD2 RIPK2 conf inactive and BLA counter inactive.
For CCOc1ccccc1C=NNC(=O)C(=O)NN=Cc1ccccc1OCC the results were NOD2-RIPK2 inh 24.1, TLR9-MyD88 block inactive, Myeloid diff MLP inactive, ABCB6 inh MLPCN inactive, NOD2 RIPK2 conf inactive and BLA counter inactive.
Screening CC(C)(C)NC(=O)C(C1CC1)n1c(=O)c(-c2ccco2)nc2ccccc21 (centres undefined) returned NOD2-RIPK2 inh inactive and Myeloid diff MLP inactive.
CCCn1c(=O)n(CC(=O)NCC2CCCO2)c(=O)c2c3c(sc21)COC(C)(C)C3 (centres undefined) was read as NOD2-RIPK2 inh inactive, TLR9-MyD88 block inactive, Myeloid diff MLP inactive and ABCB6 inh MLPCN inactive.
Screening O=C(CN1CCN(S(=O)(=O)c2ccc(Br)cc2)CC1)N/N=C/c1ccc(Cl)c([N+](=O)[O-])c1 returned NOD2-RIPK2 inh 33, TLR4-MyD88 BLA inactive, TLR9-MyD88 block inactive, Myeloid diff MLP inactive, ABCB6 inh MLPCN inactive, NOD2 RIPK2 conf 32 and BLA counter inactive.
O=C(NCc1csc(-c2cccs2)n1)c1cccc(Cl)c1 was read as NOD2-RIPK2 inh inactive, TLR9-MyD88 block inactive, Myeloid diff MLP inactive and ABCB6 inh MLPCN inactive.
O=C(Cn1ncc(Cl)c(Cl)c1=O)NCC1CCCCC1 was read as NOD2-RIPK2 inh 21.4, TLR4-MyD88 BLA inactive, TLR9-MyD88 block inactive, Myeloid diff MLP inconclusive, ABCB6 inh MLPCN inactive, NOD2 RIPK2 conf 29.1 and BLA counter inactive.
C#CCNC(=O)C[C@@H]1C[C@@]2(C(=O)OC)CCCCC=C2N(CCCCCCCC)C1=O was read as NOD2-RIPK2 inh inactive, Myeloid diff MLP inactive and ABCB6 inh MLPCN inactive.
COC(=O)C1=CN(c2ccc(OC)cc2OC)C(N)=C(C#N)C1c1ccccc1F (centres undefined) was read as NOD2-RIPK2 inh inactive and Myeloid diff MLP inconclusive.
Screening Fc1ccc(C2=CC(c3ccco3)n3ncnc3N2)cc1 (centres undefined) returned NOD2-RIPK2 inh 35.6, TLR4-MyD88 BLA inactive, TLR9-MyD88 block 35.3, Myeloid diff MLP inactive, ABCB6 inh MLPCN inactive, NOD2 RIPK2 conf inactive and BLA counter 12.5.
Screening CCN(CC)CCN1C(=O)/C(=C\c2ccc(Cl)c([N+](=O)[O-])c2)SC1=Nc1ccc(OC)cc1 returned NOD2-RIPK2 inh 72.2, TLR9-MyD88 block inactive, ABCB6 inh MLPCN inactive, NOD2 RIPK2 conf 54.4 and BLA counter inactive.
For COC(=O)c1c(-c2ccc(OC)cc2)sc2cc3c(cc12)OCO3 the results were NOD2-RIPK2 inh inactive, TLR9-MyD88 block inactive, Myeloid diff MLP inactive and ABCB6 inh MLPCN inactive.
`O=c1sc(/C=N/Nc2ccccc2)c(Cl)n1Cc1ccccc1` gave NOD2-RIPK2 inh 29, TLR4-MyD88 BLA inactive, TLR9-MyD88 block inactive, Myeloid diff MLP inactive, ABCB6 inh MLPCN inactive, NOD2 RIPK2 conf inactive and BLA counter inactive.
Screening C[C@H](CO)N1C[C@H](C)[C@@H](CN(C)S(=O)(=O)c2cccc(F)c2)OCc2cnnn2CCCC1=O returned NOD2-RIPK2 inh inactive, TLR9-MyD88 block inactive, Myeloid diff MLP inactive and ABCB6 inh MLPCN inactive.
COc1ccc2[nH]cc(C=O)c2c1 was read as NOD2-RIPK2 inh inactive, TLR4-MyD88 BLA inactive, TLR9-MyD88 block inactive, Myeloid diff MLP inactive and ABCB6 inh MLPCN inactive.
CS(=O)(=O)NCCNC(=O)c1cc(OCC(F)(F)F)ccc1OCC(F)(F)F was read as NOD2-RIPK2 inh inactive, TLR4-MyD88 BLA inactive, TLR9-MyD88 block inactive, Myeloid diff MLP inactive and ABCB6 inh MLPCN inactive.
For COc1ccc(-n2sc3ccc(F)cc3c2=O)cc1 the results were NOD2-RIPK2 inh 40, TLR9-MyD88 block inactive, Myeloid diff MLP inactive, ABCB6 inh MLPCN inactive, NOD2 RIPK2 conf 40 and BLA counter inactive.
For CCOc1ccc(/C=C(\C#N)C(=O)c2c(C)[nH]c3ccccc23)cc1OC the results were NOD2-RIPK2 inh 21.8, TLR4-MyD88 BLA inactive, TLR9-MyD88 block inactive, Myeloid diff MLP inactive, ABCB6 inh MLPCN inactive, NOD2 RIPK2 conf inactive and BLA counter inactive.
For O=C(Nc1ccc2ccccc2c1)C(c1ccccc1F)n1c(=O)c(-c2cc3ccccc3[nH]2)nc2ccccc21 (centres undefined) the results were NOD2-RIPK2 inh 45, Myeloid diff MLP inactive, NOD2 RIPK2 conf 42 and BLA counter 67.
CCCN1C(=O)S/C(=C/c2ccc(N3CCOCC3)o2)C1=O was read as NOD2-RIPK2 inh 41.0, TLR9-MyD88 block inactive, Myeloid diff MLP inconclusive, ABCB6 inh MLPCN inactive, NOD2 RIPK2 conf inactive and BLA counter inactive.
Screening Cc1cc(NC(=O)CSc2nc3cc(C(=O)NCCCOC(C)C)ccc3c(=O)n2Cc2ccco2)no1 returned NOD2-RIPK2 inh 29.8, TLR4-MyD88 BLA inactive, TLR9-MyD88 block inactive, Myeloid diff MLP inactive, ABCB6 inh MLPCN inactive, NOD2 RIPK2 conf inactive and BLA counter inactive.
CCC(CC)COC(=O)C(C#N)c1nc2ccccc2nc1N1CCN(CC)CC1 (centres undefined) was read as NOD2-RIPK2 inh 22, TLR4-MyD88 BLA inactive, TLR9-MyD88 block inactive, Myeloid diff MLP inactive, ABCB6 inh MLPCN inactive, NOD2 RIPK2 conf 21 and BLA counter 15.
COc1ccc(-n2c(C)cc(/C=N/Nc3nnc(C)n3N)c2C)cc1 was read as NOD2-RIPK2 inh inactive, TLR4-MyD88 BLA inactive, TLR9-MyD88 block inactive, Myeloid diff MLP inactive and ABCB6 inh MLPCN inactive.
`COC(=O)C1CC(c2ccc(Cl)cc2)=NO1` (centres undefined) gave NOD2-RIPK2 inh inactive, TLR4-MyD88 BLA inactive, TLR9-MyD88 block inactive, Myeloid diff MLP inactive and ABCB6 inh MLPCN inactive.
Screening COc1ccc2[nH]cc(/C=C/C(=O)c3ccccc3)c2c1 returned NOD2-RIPK2 inh 27.4, TLR9-MyD88 block inactive, Myeloid diff MLP inactive, ABCB6 inh MLPCN inactive, NOD2 RIPK2 conf 21.1 and BLA counter 32.4.
Screening CSc1ccc(OC2(C)CCN(Cc3ccccc3)C2)cc1 (centres undefined) returned NOD2-RIPK2 inh inactive, Myeloid diff MLP inactive and ABCB6 inh MLPCN inactive.
Nc1nnc(-c2cc3ccccc3oc2=O)s1 was read as NOD2-RIPK2 inh inactive, TLR4-MyD88 BLA inactive, TLR9-MyD88 block inactive, Myeloid diff MLP inactive and ABCB6 inh MLPCN inactive.
Screening O=C(CN(c1ccc(F)cc1)S(=O)(=O)c1ccccc1)NC1CCCCCC1 returned NOD2-RIPK2 inh inactive, TLR9-MyD88 block inactive, Myeloid diff MLP inactive and ABCB6 inh MLPCN inactive.
For N#C/C(=C\C1=C(N2CCOCC2)C(=C/c2cccc([N+](=O)[O-])c2)/CC1)C(=O)Nc1ccccc1F the results were NOD2-RIPK2 inh inactive, TLR4-MyD88 BLA inactive, TLR9-MyD88 block inactive, Myeloid diff MLP inactive and ABCB6 inh MLPCN inactive.
`C[C@@H]1CN([C@H](C)CO)C(=O)CCCn2nncc2CO[C@H]1CN(C)S(C)(=O)=O` gave NOD2-RIPK2 inh inactive, TLR9-MyD88 block inactive, Myeloid diff MLP inactive and ABCB6 inh MLPCN inactive.
